Drawing on PubChem BioAssay AID1224904 (Broad Institute, 2016), this text covers activity change, negative = inhibition and Gaussia minus Italica difference for 26 molecules.

Hit rate of the full screen: of about 37,000 compounds, about 290 (0.78%) were called active. Not shown: some 10% with an inconclusive outcome. This is one part of a sample in which actives are shown more often than they occur.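 How the source made its calls: active means mean inhibition of at least 10% in the main channel, exceeding the control channel by a set limit; inconclusive means inhibition of 10% or more but channel gap under a set limit; inactive means mean inhibition below 10%.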

The experiment can be described thus: DUX4 transcriptional activity inhibition in cells – 293T cells, Gaussia and Italica luciferase, primary screen (AID 1224904).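 On activity change, negative = inhibition: 0% = median of neutral control wells and -100% = median of positive control wells.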 To be noted: 293T-iDUX4 ZSCAN4-Gaussia luciferase reporter, 24 h, stronger effect = lower value, concentration not given here; for Gaussia minus Italica difference: measured here: selective DUX4 reporter inhibition. Background: In a reporter assay the amount or activity of a reporter protein is the signal.

Where [1] appears, read: measured here: Italica tet-on control reporter.

On to `O=C(Cc1ccccc1)N1C[C@H]2[C@@H](c3ccccc31)[C@H](CO)N2C(=O)C1CCOCC1`, for which the activity change, negative = inhibition is -0.397% (inactive) and the Gaussia minus Italica difference is 3.16%. Moreover, the activity change, negative = inhibition under setting [1] came out at -3.56%.
The like results for `N#C[C@@H]1[C@@H](c2ccc(-c3ccccc3F)cc2)[C@@H](CO)N1C(=O)C1CC1` were, in that order, -3.2% (inactive), -2.29% and -0.917%.
As to `CCN(C[C@@H]1[C@@H](c2ccccc2)[C@H](CO)N1C(C)=O)C(=O)NC(C)C`, the activity change, negative = inhibition was -4.96% (inactive) and the Gaussia minus Italica difference is -3.89%. Further, under setting [1], the activity change, negative = inhibition was -1.07%.
As for `CCCNC(=O)N1[C@H](CO)[C@@H]2c3ccccc3N(C(=O)C3CCOCC3)C[C@@H]21`, the activity change, negative = inhibition is -1.95% (inactive) and the Gaussia minus Italica difference stood at -1.27%. Also, under setting [1], the activity change, negative = inhibition is -0.682%.
Regarding `O=C(C1CCC1)N1C[C@@H]2N[C@H](C1)C2c1ccc(-c2cncnc2)cc1` (stereo partly drawn), the activity change, negative = inhibition is -25.8% (active) and the Gaussia minus Italica difference was -25.4%. In addition, the activity change, negative = inhibition under setting [1] was -0.405%.
As to `COc1cccc(-c2ccc([C@@H]3[C@@H](CO)N(C(=O)c4ccccn4)[C@H]3C#N)cc2)c1`, the activity change, negative = inhibition was 5.81% (inactive) and the Gaussia minus Italica difference was 7.74%. In addition, under setting [1], the activity change, negative = inhibition amounted to -1.92%.
The like results for `O=C(C[C@@H]1C[C@H]2c3cc(NC(=O)Nc4ccccc4F)ccc3O[C@H]2[C@@H](CO)O1)NCc1ccncc1` were, in that order, -1.77% (inactive), -2.32% and 0.554%.
Take `O=C(Nc1cccc(F)c1)N1CC(=O)N2[C@H](CO)[C@H](c3ccc(C#CC4CC4)cc3)[C@@H]2C1`: the activity change, negative = inhibition is 2.91% (inactive) and the Gaussia minus Italica difference was 14.6%. Further, the activity change, negative = inhibition under setting [1] came to -11.7%.
Consider `CCS(=O)(=O)N1Cc2cc(C(=O)N(C)C)nc(-c3cccc(-c4ccc(C#N)cc4)c3)c2[C@H]1CCO`, for which the activity change, negative = inhibition is 0.897% (inactive) and the Gaussia minus Italica difference was -1.75%. Under setting [1], the activity change, negative = inhibition came out at 2.65%.
Consider `COc1ccc(S(=O)(=O)Nc2ccc3c(c2)C(=O)N([C@@H](C)CO)C[C@@H](C)[C@H](CN(C)C(=O)CCC(F)(F)F)OCCCC[C@H](C)O3)cc1`, for which the activity change, negative = inhibition was -0.224% (inactive) and the Gaussia minus Italica difference was -2.09%. Also, the activity change, negative = inhibition under setting [1] is 1.87%.
`COCCN(C[C@H]1[C@@H](c2ccccc2)[C@H](CO)N1C(=O)C1CCC1)C(C)=O`: the activity change, negative = inhibition was -2.05% (inactive) and the Gaussia minus Italica difference was -7.51%. The activity change, negative = inhibition under setting [1] is 5.46%.
On to `COc1cccc(C#Cc2ccc3c(c2)[C@@H]2[C@@H](CCN2S(=O)(=O)c2ccc(C)cc2)[C@@H](CO)N3)c1`, for which the activity change, negative = inhibition was 8.73% (inactive) and the Gaussia minus Italica difference is -3.21%. In addition, the activity change, negative = inhibition under setting [1] is 11.9%.
Turning to `O=C(Nc1cccc(F)c1)N1CCCCN2[C@H](CO)[C@H](c3ccc(C#CC4CC4)cc3)[C@@H]2C1`, the activity change, negative = inhibition was -32.4% (active) and the Gaussia minus Italica difference was -37.5%. Moreover, the activity change, negative = inhibition under setting [1] is 5.1%.
In the case of `C[C@@H](NC(=O)[C@@H]1[C@@H](CO)[C@@H]2Cn3c(ccc(C4=CCCCC4)c3=O)[C@@H]2N1C)c1ccccc1`, the activity change, negative = inhibition is 3.54% (inactive) and the Gaussia minus Italica difference came to 2.15%. In addition, the activity change, negative = inhibition under setting [1] is 1.39%.
Turning to `CCCC#Cc1ccc([C@H]2[C@@H](CO)N3CCCCN(C(=O)c4ccc5c(c4)OCO5)C[C@@H]23)cc1`, the activity change, negative = inhibition was -4.6% (inactive) and the Gaussia minus Italica difference was -8.43%. The activity change, negative = inhibition under setting [1] amounted to 3.84%.
The like results for `COCC(=O)Nc1ccc2c(c1)C(=O)N(C)[C@@H]1CC[C@H](CC(=O)NCCc3ccccc3)O[C@@H]1CO2` were, in that order, 0.635% (inactive), -4.5% and 5.13%.
`CC(C)NC(=O)N1[C@H](CO)[C@@H]2c3ccccc3N(C(=O)Nc3cccc(Cl)c3)C[C@@H]21`: the activity change, negative = inhibition is 5.76% (inactive) and the Gaussia minus Italica difference came out at 3.13%. The activity change, negative = inhibition under setting [1] is 2.62%.
For the molecule `C[C@@H]1CN([C@H](C)CO)C(=O)c2c(c3ccccc3n2C)-c2ccccc2CO[C@@H]1CN(C)Cc1ccc(F)cc1`, the activity change, negative = inhibition was -34.5% (active) and the Gaussia minus Italica difference was -25.8%. The activity change, negative = inhibition under setting [1] is -8.76%.
As to `O=C(Cc1ccccc1)N1C[C@H]2[C@@H](c3ccccc31)[C@H](CO)N2C(=O)c1ccc(F)cc1`, the activity change, negative = inhibition is 0.616% (inactive) and the Gaussia minus Italica difference amounted to -2.21%. Further, the activity change, negative = inhibition under setting [1] was 2.82%.
Take `O=C(C[C@H]1CC[C@@H]2[C@H](COC[C@@H](O)CN2C(=O)Nc2ccc(Cl)cc2)O1)NC1Cc2ccccc2C1`: the activity change, negative = inhibition is -9.05% (inactive) and the Gaussia minus Italica difference is -8.14%. Also, the activity change, negative = inhibition under setting [1] is -0.9%.
Take `CCS(=O)(=O)N1[C@H](CO)[C@@H](c2ccc(C#CC(C)C)cc2)[C@@H]1C#N`: the activity change, negative = inhibition was -1.24% (inactive) and the Gaussia minus Italica difference came to -0.33%. Also, the activity change, negative = inhibition under setting [1] is -0.906%.
On the same counts, the results for `O=C(C1CCCCC1)N1CC(=O)N2[C@H](CO)[C@@H](c3ccc(-c4ccccc4F)cc3)[C@@H]2C1` are -8.07% (inactive), -6.47% and -1.6%.
For `COc1ccccc1C#Cc1ccc([C@H]2[C@H](CO)N3CCCCN(C(=O)C4CCC4)C[C@@H]23)cc1`, the activity change, negative = inhibition was -36.1% (active) and the Gaussia minus Italica difference was -27.4%. Under setting [1], the activity change, negative = inhibition is -8.62%.
As for `COc1cccc(CN2[C@H](CO)[C@@H]3c4ccccc4N(C(=O)c4ccncc4)C[C@@H]32)c1`, the activity change, negative = inhibition is -3.19% (inactive) and the Gaussia minus Italica difference amounted to -7.25%. The activity change, negative = inhibition under setting [1] turned out to be 4.06%.
As for `C[C@@H](O)C#Cc1ccc([C@@H]2[C@H]3CN(C(=O)c4ccc5c(c4)OCO5)CCCCN3[C@H]2CO)cc1`, the activity change, negative = inhibition was 1.93% (inactive) and the Gaussia minus Italica difference was -8.36%. Further, the activity change, negative = inhibition under setting [1] worked out at 10.3%.
Take `CCCNC(=O)C[C@H]1CC[C@H]2[C@@H](COc3ccc(NC(=O)Nc4c(C)noc4C)cc3C(=O)N2C)O1`: the activity change, negative = inhibition is 1.35% (inactive) and the Gaussia minus Italica difference was -0.269%. Moreover, the activity change, negative = inhibition under setting [1] came to 1.62%.
